Assay results taken from the supplement of paper PMC13380429.
A number with no mark means an inactive call.

The molecules below were run on Vero E6 infected with SARS-CoV-2 (assay: inhibition of SARS-CoV-2 cytopathic effect; higher = more antiviral protection, active = above 15). Conditions: 1 nM; 48 h.

Structure (SMILES) | inhibition of SARS-CoV-2 cytopathic effect [%]
CC(=O)OCC1=C(C(=O)O)N2C(=O)[C@@H](N)[C@H]2SC1 [7-aminocephalosporanic-acid] | -5.97
O[C@@H](CN1CCC(Cc2ccc(F)cc2)CC1)c1ccc(Cl)cc1 (racemic) [eliprodil] | 0.81
CCCCOc1ccc(C(=O)Nc2ccc(F)cc2F)cc1 | -1.89
CC(C)Nc1cccnc1N1CCN(C(=O)c2cc3cc(NS(C)(=O)=O)ccc3[nH]2)CC1 [delavirdine] | -1.49
COc1ccc2ccc(=O)oc2c1CC=C(C)C [osthol] | 2.39
CCN(CC)CCNC(=O)c1cc(Br)c(N)cc1OC [bromopride] | -3.41
O=C(O)c1c(Sc2ccccc2)c2cc(Cl)ccc2n1Cc1ccc(Cl)cc1 | 1.19
CC[C@@H](C)Nc1cc(C(=O)N[C@H]2C[C@H]3CC[C@@H](C2)N3c2ccc(C(=O)C3CC3)cn2)c(C)cc1C(N)=O | 1.52
CC1(C)CC(Oc2ccc(-c3ccc(-c4cn[nH]c4)cc3O)nn2)CC(C)(C)N1 | 1.13
O=C(/C=C\n1cnc(-c2cc(C(F)(F)F)cc(C(F)(F)F)c2)n1)NNc1cnccn1 [selinexor] | -0.07
CCCCc1ccc(O)cc1O [rucinol] | -2.6
Nc1ncnc2c1ncn2[C@@H]1O[C@H](CO)C[C@H]1O [cordycepin] | -1.1
COc1cc(NC(=O)c2ccccn2)ccc1Cl | -0.99
Cc1onc(-c2ccccc2Cl)c1C(=O)N[C@@H]1C(=O)N2[C@@H]1SC(C)(C)[C@@H]2C(=O)O [cloxacillin] | 2.33
CC(C)Cn1cnc2c1c(=O)n(C)c(=O)n2C [isbufylline] | -1.81
CNC(=O)[C@H](Cc1ccccc1)NC(=O)[C@H](CC(C)C)[C@H](CSc1cccs1)C(=O)NO [batimastat] | -1.9
O=C(Nc1ccccc1)OCC(CN1CCCCC1)OC(=O)Nc1ccccc1 (centres undefined) [diperodon] | 0.17

Structure (SMILES) | inhibition of SARS-CoV-2 cytopathic effect [%]
CC(C[N+](C)(C)C)OC(N)=O (centres undefined) [bethanechol] | -5.4
Cc1ncc([N+](=O)[O-])n1CC(O)CN1CCOCC1 (centres undefined) [morinidazole] | -0.31
Cc1nnc(C(C)C)n1C1C[C@H]2CC[C@@H](C1)N2CC[C@H](NC(=O)C1CCC(F)(F)CC1)c1ccccc1 (stereo in doubt) [maraviroc] | -2.38
O=c1[nH]cnc2nc[nH]c12 [hypoxanthine] | 4.22
CCC(=N\O)/C(C)=C/c1ccc(F)cc1 | -0.84
Cc1cc(/C=C2\SC(=O)N(c3ccccc3)C2=O)c(C)n1-c1cccnc1 | 2.97
CC(C)(COP(=O)(O)OP(=O)(O)OC[C@H]1O[C@@H](n2cnc3c(N)ncnc32)[C@H](O)[C@@H]1OP(=O)(O)O)[C@@H](O)C(=O)NCCC(=O)NCCS [coenzyme-A] | -2.14
O=c1[nH]c(=O)n([C@H]2C[C@H](O)[C@@H](CO)O2)cc1Br [broxuridine] | 1.7
NC(=O)NC(=O)Cc1ccccc1 [phenacemide] | -1.41
O=C(OOC(=O)c1ccccc1)c1ccccc1 [benzoyl-peroxide] | 2.98
Cc1ccc(NC(=O)c2ccc(CN3CCN(C)CC3)cc2)cc1Nc1nc(-c2cccnc2)cs1 [masitinib] | 1.41
FC(F)(F)c1cc(NC(=S)Nc2ccc(Br)cc2-c2nnn[nH]2)cc(C(F)(F)F)c1 | -3.42
Cc1cc(C)c(NC(=O)C2CC3CCC2C3)c(C)c1 (centres undefined) | -1.62
O=[N+]([O-])c1cc([N+](=O)[O-])c(/C=C/c2ccc(Cl)c(Cl)c2)cc1/C=C/c1ccc(Cl)c(Cl)c1 | 2
CO[C@H]1CC=C2CCN3CCC4=C(CC(=O)OC4)[C@]23C1 | 1.56
CN1C(=O)C(F)=C[C@]2(C)[C@H]3CC[C@]4(C)[C@@H](C(=O)NCc5nc6cccnc6[nH]5)CC[C@H]4[C@@H]3CC[C@@H]12 | 0.34
CN1CCC(COc2cnc(-c3cccc(Cn4nc(-c5cccc(C#N)c5)ccc4=O)c3)nc2)CC1 | 1
